# Screens (PubChem BioAssay)
# D2 antagonist = antagonists of human D2 dopamine receptor | P14416 | HEK293 TREx D2 cells, calcium flux, dopamine EC80 | inhibition, % at 10 µM | actives 2% (n = 340,000) | AID 485344; in the data active means inhibition above about 30%; inactive means below that, where a call was filed; further: 0% is about no effect
# Target sequence (P14416 whole entry, looked up): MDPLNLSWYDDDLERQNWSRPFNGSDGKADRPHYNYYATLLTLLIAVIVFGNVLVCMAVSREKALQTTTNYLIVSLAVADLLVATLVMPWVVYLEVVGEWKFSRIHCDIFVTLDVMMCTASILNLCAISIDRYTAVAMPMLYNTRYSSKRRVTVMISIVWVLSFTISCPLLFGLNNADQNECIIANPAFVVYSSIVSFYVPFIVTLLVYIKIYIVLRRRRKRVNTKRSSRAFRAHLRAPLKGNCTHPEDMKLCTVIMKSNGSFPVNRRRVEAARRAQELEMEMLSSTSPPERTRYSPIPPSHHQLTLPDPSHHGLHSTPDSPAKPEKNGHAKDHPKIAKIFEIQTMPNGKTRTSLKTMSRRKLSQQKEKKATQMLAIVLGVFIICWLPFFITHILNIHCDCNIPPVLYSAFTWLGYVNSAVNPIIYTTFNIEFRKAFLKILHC
#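 Read-out: kinetic calcium fluorescence (1 cycle/s) in inducible HEK293 T-REx D2 cells after an EC80 dopamine addition that followed 180 s compound preincubation. Loss of the dopamine response indicates antagonism.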
# D2 ag-1 = agonists of human D2 dopamine receptor; activation, % at 2 µM; actives 0.53% (n = 340,000); HEK293 T-REx D2 cells, calcium flux agonist mode;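 active means activation over 3 SD above normal in the single-dose calcium agonist read, cut at about 30% in these data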; further: 0% is about no effect
#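 Calcium-flux readout, 1 cycle/sec over 180 s following compound pin transfer, in inducible HEK293 Trex D2 cells (force-coupled); dopamine controls included. Positive calcium responses during this window marked compounds as potential agonists.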
# D2 PAM-1 = D2 dopamine receptor (human) potentiation; P14416; HEK293 T-REx D2, calcium flux, EC20 dopamine potentiation; potentiation, % at 10 µM; actives 0.34% (n = 340,000); AID 485347;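 active means potentiation over 3 SD above the plate norm, cut at about 30% in these data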; further: 0% is about no effect
#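 Potentiation of an EC20 dopamine calcium response is measured in a force-coupled, tetracycline-inducible Hek293 Trex D2 line. Compound-only kinetic reads over 180 s flag agonists before dopamine addition.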
# D2 PAM-2 = potentiates the human D2 dopamine receptor allosterically; DiscoveRx D2 beta-arrestin cells, luminescence, 90 min; 100% = 57 uM dopamine signal; potentiation, % (test concentration not listed); actives 0.23% (n = 360,000); in the data active means potentiation above about 50%; inconclusive means mostly about 30% to 49%
#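 PathHunter beta-arrestin assay in DiscoveRx D2 cells. Compounds were added with an EC20 of dopamine (50 nM final) for 90 min at 37 deg C. Luminescence was read 1 h after detection reagent, with 57 uM dopamine as the EC100 control.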
# D2 ag-2 = agonists of human D2 dopamine receptor (beta-arrestin); P14416; DiscoveRx PathHunter D2 beta-arrestin, luminescence, 90 min; 100% = 57 uM dopamine signal; activation, % (test concentration not listed); actives 0.084% (n = 360,000); AID 624465; in the data active means activation above about 40%; inconclusive means between about 15% and that limit
#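 Agonist mode: compounds alone added to overnight-plated D2 PathHunter cells for 90 min at 37 C, with 57 uM final dopamine (EC100) defining full response. Beta-arrestin recruitment detected by chemiluminescent reagent, read after 1 h at ambient temperature.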
# The depositor's hits bear a star; ? = inconclusive; nt = no result shown; ! = not confirmed by another sample. Most compounds without a hit are left out; they make up all but 2.4% or so of the library.
SMILES,D2 antagonist,D2 ag-1,D2 PAM-1,D2 PAM-2,D2 ag-2
C=CCC(=O)N(CC)CC1CCCN(CCc2cccc(F)c2)C1 (stereo unspecified),49.5*,0.0,-16.9,-1.3,-2.1
O=C1CN2C(=N1)N(Cc1ccccc1)c1ccccc12,70.7*,0.7,-12.8,5.8,0.2
COC(=O)Cc1c(C)c2cc3c(c(C)c2oc1=O)OCN(CCc1ccc(F)cc1)C3,nt,1.3,3.1,nt,nt
O=C(O)CC/C(=N\Nc1ccc(S(=O)(=O)N2CCCC2)cc1[N+](=O)[O-])c1cccs1,-2.1,1.2,11.9,-16.5,-3.6
N#C/C(=C/c1ccc(-c2ccc(S(N)(=O)=O)cc2)o1)c1nc2ccccc2s1,25.2,115.5*,1.0,24.6,11.0
Cc1cc(C(=O)N2CCN(c3cccc(C)c3C)CC2)c2c(C)nn(-c3ccccc3)c2n1,nt,0.5,3.2,nt,nt
O=C(c1ccco1)N1CCN(C(=O)c2cc3cc([N+](=O)[O-])ccc3oc2=O)CC1,-13.0,1.4,6.3,-3.0,0.5
CCc1ccc(NC(=O)C2CCN(S(=O)(=O)c3ccc4c(c3)NC(=O)C(C)S4)CC2)cc1 (stereo unspecified),4.9,-0.1,8.5,-9.0,-0.1
Cc1c(NC2=C(Cl)C(=O)N(c3ccccc3)C2=O)c(=O)n(-c2ccccc2)n1C,37.8*,1.1,1.0,-10.3,-2.4
Cc1ccc2c(C)c(C(=O)N3CCN(Cc4ccc5c(c4)OCO5)CC3)oc2c1C,4.7,0.1,-6.9,-31.7,8.2
COC(=O)c1cc2c(=O)c3ccccc3oc2nc1C,-0.1,-0.3,11.6,-5.9,-1.5
COc1ccc(NC(=O)NNC(=O)CCc2ccc(O)c(O)c2)cc1OC,-7.9,39.0*,-8.9,2.4,8.9
CCN1CCN(CCOCCOc2ccccc2-c2ccccc2)CC1,60.1*,-0.9,-18.7,nt,nt
CN(C)S(=O)(=O)c1cccc(C(=O)NCc2ccco2)c1,-15.3,0.2,2.8,-14.8,0.0
O=C(Nc1cccc(C(F)(F)F)c1)C1CCN(S(=O)(=O)c2ccc(N3CCCC3=O)cc2)CC1,64.4*,-1.4,-23.0,-29.6,5.0
NC(=O)C(c1ccccc1)C1CCCCC1 (stereo unspecified),52.4*,0.0,-5.2,-23.3,-4.6
Cc1nnc(Sc2nc3ccccc3o2)c2ccccc12,-10.4,-0.4,32.2*,-19.1,-3.1
CC(=O)Nc1ccc(S(=O)(=O)N(C)c2ccc(OCC(=O)Nc3ccccc3C(C)=O)cc2)cc1,-7.2,0.8,1.1,-11.5,-3.0
CCCC(CCC)C(=O)NC1CCN(Cc2ccccc2)CC1,17.5,-0.3,-17.7,-11.6,0.1
O=C(c1ccc(Br)o1)N1CCC(Cc2ccccc2)CC1,49.1*,-1.1,8.2,-13.8,-4.3
CCS(=O)(=O)N1CCN(c2ccccc2F)CC1,-2.0,0.6,2.5,-5.9,-2.7
COc1cc(Cl)cc2c1Sc1ccccc1/C2=C/CCN(C)C,63.2*,-2.4,-22.9,-33.9,-4.0
CC1CC(C)CN(CCOc2ccccc2-c2ccccc2)C1 (stereo unspecified),78.8*,-0.9,-29.4,-36.0,-1.4
CC(=O)Nc1ccc(C2=NNC(=Nc3ccc(S(=O)(=O)N4CCOCC4)cc3)SC2)cc1,42.7*,-1.0,-5.8,-5.6,6.6
CC(C)NCC(O)COc1ccc(CCOCC2CC2)cc1 (stereo unspecified),-5.2,1.7,-1.7,-7.5,-5.7
SMILES,D2 antagonist,D2 ag-1,D2 PAM-1,D2 PAM-2,D2 ag-2
Cc1cc(/C=N/O)c(C)n1-c1ccc(Br)cc1,37.7*,-1.4,-0.8,-6.9,-3.2
COc1cc(/C=C2\SC(=O)N(CC(=O)Nc3ccccc3F)C2=O)cc(Cl)c1O,17.5,41.4*,-5.9,3.4,5.1
CC(C)c1ccc(NC(=O)C2CC(=O)N=C(N)S2)cc1 (stereo unspecified),-3.1,0.4,19.8,108.9*,?
Clc1ccccc1CN1CCN(CCCc2ccccc2)CC1,65.4*,0.1,-25.3,-20.9,-4.1
CCN(CC(=O)Nc1ccc2c(c1)OCCO2)C(=O)COc1cc(C)ccc1Cl,33.2*,-0.7,1.4,-11.6,-4.7
Cc1ccc(/C=C/C(=O)NCCCc2ccccc2)cc1,-11.7,-1.4,9.4,-20.5,-5.1
COc1ccc(N=Nc2nc3ccc(Br)cc3n2C)cc1,23.4,-0.2,33.2*,-45.7,-6.8
O=C(COC(=O)Cc1ccsc1)Nc1ccccc1,1.4,-0.2,5.6,-2.4,1.3
Cc1ccc(NC(=O)c2c(C)oc3ncn(CC(C)C)c(=O)c23)nc1,nt,0.1,nt,nt,nt
O=c1c2c(-c3ccc(Cl)cc3)ccnc2[nH]n1-c1ccccc1,nt,-0.5,-4.2,nt,nt
COc1ccc(CNC(=O)c2oc3c(c2C)-c2nn(Cc4ccc(Cl)cc4)cc2CC3)cc1,nt,-0.4,-6.9,nt,nt
COc1ccc(C(CNc2ccc(S(=O)(=O)N3CCN(C)CC3)cc2[N+](=O)[O-])N(C)C)cc1 (stereo unspecified),5.4,0.8,-15.1,-1.6,-3.0
COc1ccc(CCNC(=O)CSc2cn(Cc3ccccc3)c3ccccc23)cc1OC,-9.6,-0.8,-0.1,-3.3,-4.9
Cc1c(Nc2c3ccccc3nc3ccccc23)c(=O)n(-c2ccccc2)n1C,0.5,0.2,-4.2,5.7,0.2
CC(C)/C=C(/C(=O)c1ccc(Cl)cc1Cl)n1cncn1,2.0,0.9,5.8,20.6,46.0*
O=C(NCCc1ccc(Cl)cc1)C1CCN(S(=O)(=O)c2cccs2)CC1,16.3,0.2,-4.0,-4.6,-3.4
CCCCN(CCCC)C(=O)CN(C)S(=O)(=O)c1ccc2c(c1)c(=O)n(C)c(=O)n2C,nt,0.7,15.6,nt,nt
O=C(NCCN1CCCC1)c1ccc2c(c1)N(Cc1ccc(F)cc1)C(=O)c1ccccc1S2=O (stereo unspecified),-5.0,0.6,8.2,-7.5,-1.4
COc1cccc(NC(=O)C2CC(=O)N(Cc3ccco3)C2)c1 (stereo unspecified),36.6*,0.7,-1.3,-0.6,-5.6
COc1ccc(CCNC(=O)CCCCn2c(=O)c3ccccc3n(Cc3ccc(Cl)cc3)c2=O)cc1OC,nt,-0.1,10.9,nt,nt
CC(C)c1ccc(NC(=S)NC2CCN(Cc3ccccc3)CC2)cc1,51.8*,1.0,-20.1,-40.6,-1.6
O=C(Nc1cccc([N+](=O)[O-])c1)Nc1cnccn1,-0.8,37.8*,-1.7,-3.0,1.3
N=c1c(S(=O)(=O)c2ccccc2)cc2c(=O)n3ccccc3nc2n1Cc1cccnc1,44.4*,0.3,-8.1,-66.9,-4.6
Cc1ccc([N+](=O)[O-])cc1Nc1nc(N2CCCC2)nc(N2CCCC2)n1,34.5*,0.5,11.1,-3.7,-3.6
Cc1ccc(/C=N/N2CCN(Cc3ccc(C)cc3)CC2)cc1,54.9*,-0.3,-20.1,-13.4,0.9
CCSc1nc2ccccc2n1CC(=O)OC,-5.8,0.0,-0.1,-5.6,-3.6
C/C(=N\OC(=O)Nc1ccc(Cl)cc1)c1ccc(F)c(F)c1,41.1*,-1.1,-26.2,-16.7,10.9
Cc1ccc(S(=O)(=O)N2CCCCC2)cc1C(=O)NC1CCCCC1,-4.7,-1.8,41.6*,-1.3,-2.4
Cc1ccc(C(=O)NCCC(C)C)cc1NC(=O)c1nsc2ccccc12,nt,nt,-0.5,nt,nt
